Assay results reported in PubChem BioAssay (NCI).
About 79,000 compounds went through this panel and 15% of them were active in at least one assay; those are over-represented in the sample as a whole. Calls of active or inactive are those of the source. No stated cut-off is given here; in the data, active means growth inhibition above about 70%; inactive means the rest.

Tests used:
[1] = NCI Yeast Anticancer Drug Screen. Data for the rad50 strain (AID 155);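 further: 0% = growth of vehicle-only cultures of the same strain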; conditions: S. cerevisiae rad50 strain growth inhibition, stronger effect = higher value
In short: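 Relative growth inhibition (compound vs vehicle) was measured in yeast with a defined repair-gene alteration.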

[2] = NCI Yeast Anticancer Drug Screen. Data for the mec2-1 strain (AID 157); conditions: S. cerevisiae mec2-1 strain, stronger effect = higher value
In short: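 Mutant yeast (mec2-1) grown with compound; growth inhibition relative to vehicle control reported.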

[3] = NCI Yeast Anticancer Drug Screen. Data for the sgs1 mgt1 strain (AID 161);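 further: 0% = growth of cultures given vehicle only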; conditions: S. cerevisiae sgs1 mgt1 strain, stronger effect = higher value
In short: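 Growth of a repair-deficient yeast mutant was monitored after compound treatment and expressed as inhibition relative to vehicle-treated cultures.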

[4] = NCI Yeast Anticancer Drug Screen. Data for the cln2 rad14 strain (AID 165);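 further: 0% = growth equal to vehicle treated cultures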; conditions: S. cerevisiae cln2 rad14 strain, stronger effect = higher value
In short: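 Readout is yeast growth inhibition versus vehicle-treated controls, using a strain with cln2 and rad14 alterations exposed to compound.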

[5] = NCI Yeast Anticancer Drug Screen. Data for the bub3 strain (AID 167); conditions: S. cerevisiae bub3 mutant strain, stronger effect = higher value
In short: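 Screening used yeast with an engineered genetic alteration affecting cell cycle control. Compound-exposed cultures were compared with vehicle cultures, and reduced growth was taken as inhibition.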

[6] = NCI Yeast Anticancer Drug Screen. Data for the mlh1 rad18 strain (AID 175); conditions: S. cerevisiae mlh1 rad18 strain growth inhibition, stronger effect = higher value
In short: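 Genetically defined yeast (DNA repair-deficient) exposed to compounds; growth inhibition determined relative to vehicle.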

[7] = at 5.0 µM (retest, dose inferred, filed as 0.5)
[8] = at 50.0 µM (retest, dose inferred, filed as 5.0)

Measured: growth inhibition

CN1C(=O)C(C2C(=O)N(C)C(=O)N(C)C2=O)C(=O)N(C)C1=O
inactive: [1]; [7] 13% | [1]; [8] -3% | [1]; at 50.0 µM 2.95% | [2]; [7] 2% | [2]; [8] 0% | [2]; at 50.0 µM 0.9% | [3]; [7] 0% | [3]; [8] -11% | [3]; at 50.0 µM 12.2% | [4]; [7] 2% | [4]; [8] 4% | [4]; at 50.0 µM 39.4% | [5]; [7] 0% | [5]; [8] -2% | [5]; at 50.0 µM -2.2% | [6]; [7] 1% | [6]; [8] -2% | [6]; at 50.0 µM 8.55%

CSC(=N)N1N=C2/C(=C/c3ccccc3)CCC[C@H]2[C@H]1c1ccccc1
inactive: [1]; [7] -17% | [1]; [8] -14% | [1]; at 50.0 µM 21.4% | [2]; [7] -7% | [2]; [8] -2% | [2]; at 50.0 µM -6.7% | [3]; [7] -13% | [3]; [8] 13% | [3]; at 50.0 µM 40.7% | [4]; [7] -35% | [4]; [8] 5% | [4]; at 50.0 µM -14.8% | [5]; [7] -3% | [5]; [8] 5% | [5]; at 50.0 µM 4.45% | [6]; [7] -10% | [6]; [8] 29% | [6]; at 50.0 µM 27.9%

O=[N+]([O-])c1ccc(-c2ccccc2Cl)c([N+](=O)[O-])c1
active: [1]; [8] 95% | [1]; at 50.0 µM 95.8% | [2]; [8] 92% | [2]; at 50.0 µM 95.7% | [3]; [8] 96% | [3]; at 50.0 µM 91.2% | [4]; [8] 83% | [4]; at 50.0 µM 80.1% | [5]; [8] 93% | [5]; at 50.0 µM 95.8% | [6]; [8] 97% | [6]; at 50.0 µM 93.7%
inactive: [1]; [7] 2% | [2]; [7] -7% | [3]; [7] 6% | [4]; [7] -8% | [5]; [7] -6% | [6]; [7] 5%

N/C(=N\OC(=O)Nc1ccccc1)c1ccccc1
active: [3]; [8] 70% | [6]; [8] 76%
inactive: [1]; [7] 7% | [1]; [8] 51% | [1]; at 50.0 µM 42.1% | [2]; [7] 8% | [2]; [8] 40% | [2]; at 50.0 µM 33% | [3]; [7] 13% | [3]; at 50.0 µM 68% | [4]; [7] 2% | [4]; [8] 38% | [4]; at 50.0 µM 32.2% | [5]; [7] -3% | [5]; [8] 24% | [5]; at 50.0 µM 11.7% | [6]; [7] 4% | [6]; at 50.0 µM 58.6%

O=C(CCCCCCCCCCc1ccccc1)c1c(O)cccc1O
active: [1]; [8] 96% | [1]; at 50.0 µM 82.7% | [2]; [8] 97% | [2]; at 50.0 µM 89% | [3]; [8] 97% | [3]; at 50.0 µM 87.2% | [4]; [8] 95% | [4]; at 50.0 µM 83.3% | [5]; [8] 97% | [5]; at 50.0 µM 85.4% | [6]; [8] 95% | [6]; at 50.0 µM 79.3%
inactive: [1]; [7] 37% | [2]; [7] 29% | [3]; [7] 45% | [4]; [7] 24% | [5]; [7] 41% | [6]; [7] 39%

[N-]=[N+]=CC(=O)C1(c2ccccc2)OC1c1ccccc1 (configuration not stated)
inactive: [1]; [7] -20% | [1]; [8] 1% | [1]; at 50.0 µM 23.6% | [2]; [7] 7% | [2]; [8] 10% | [2]; at 50.0 µM 2.55% | [3]; [7] -16% | [3]; [8] -4% | [3]; at 50.0 µM 55.5% | [4]; [7] -21% | [4]; [8] -18% | [4]; at 50.0 µM 32.5% | [5]; [7] -43% | [5]; [8] -6% | [5]; at 50.0 µM -7.55% | [6]; [7] -32% | [6]; [8] -33%
active: [6]; at 50.0 µM 82.8%

CCOC(=O)C(=C=C=C(c1ccccc1)c1ccccc1)C(=O)OCC
active: [3]; at 50.0 µM 78.2%
inactive: [1]; [7] -3% | [1]; [8] 6% | [1]; at 50.0 µM 33.9% | [2]; [7] -2% | [2]; [8] 17% | [2]; at 50.0 µM 23.5% | [3]; [7] -3% | [3]; [8] 40% | [4]; [7] 0% | [4]; [8] 1% | [4]; at 50.0 µM 50.1% | [5]; [7] -4% | [5]; [8] 6% | [5]; at 50.0 µM 31% | [6]; [7] -4% | [6]; [8] 6% | [6]; at 50.0 µM 50.5%

CC1(C)N([O-])[N+](=O)C1(Br)c1ccccc1 (configuration not stated)
inactive: [1]; [7] 22% | [2]; [7] 17% | [3]; [7] -6% | [4]; [7] 8% | [4]; [8] 64% | [5]; [7] -24% | [6]; [7] 25%
active: [1]; [8] 99% | [1]; at 50.0 µM 86.7% | [2]; [8] 100% | [2]; at 50.0 µM 93.8% | [3]; [8] 95% | [3]; at 50.0 µM 92.6% | [4]; at 50.0 µM 90.2% | [5]; [8] 96% | [5]; at 50.0 µM 87.5% | [6]; [8] 99% | [6]; at 50.0 µM 84.5%

CCCCCCCCCCC[N+](C)(C)CCCCCC[N+](C)(C)CCCCCCCCCCC
active: [1]; [7] 92% | [1]; [8] 98% | [1]; at 50.0 µM 88.6% | [2]; [7] 97% | [2]; [8] 99% | [2]; at 50.0 µM 91% | [3]; [7] 99% | [3]; [8] 99% | [3]; at 50.0 µM 90.9% | [4]; [7] 96% | [4]; [8] 99% | [4]; at 50.0 µM 90.3% | [5]; [7] 99% | [5]; [8] 100% | [5]; at 50.0 µM 88.4% | [6]; [7] 97% | [6]; [8] 99% | [6]; at 50.0 µM 90.2%
